# The source made the active and inactive calls. The call rests on the fitted dose curve; in most records, active means well fitted curve in the direction sought with a large enough effect in the repeat runs; inconclusive means weak or mixed curves; inactive means flat fitted curve, though single readings scatter.
# Assay: qHTS assay to test for compound auto fluorescence at 460 nm (blue) in HepG2 cells (AID 720687)
# Settings: autofluorescence 405/460 nm, 1 h; series mostly up to 91.3 µM
# Text: U.S. Tox21 Program National Center for Advancing Translational Sciences [NCATS] NIH Chemical Genomics Center [NCGC] U.S. Environmental Protection Agency [EPA] National Institutes of Environmental Health Sciences [NIEHS] National Toxicology Program [NTP] U.S. Food and Drug Administration [FDA] Tox21 Assay Overview: Compound auto fluorescence often interferes with screening of the compound library against various biological targets and signaling pathways. Some of these compounds may have fluorophoric properties. Such properties may interfere with the assay outputs resulting in false positives and/or negatives. To decrease such complications and ensure the compound activities are relevant in terms of biological response, the Tox21 10K compound library was screened for auto fluorescence. From the fluorophores used as reporter signals in our screening assays, the auto fluorescence equivalencies of compounds against three fluorophores have been evaluated: Triamterene, Fluorescein and Rose Bengal sodium for blue, green and red fluorescence, respectively. The fluorescence intensities were measured using Excitation/Emission wavelengths at 405/460nm, 485/535nm and 540/590nm for blue, green and red labels, respectively. This assay includes the blue fluorescence data.
# Tox21 Assay Protocol Summary: 2,000 HepG2 cells in 5 uL of culture medium (MEM containing 10% FBS) per well were dispensed into black wall/clear bottom 1536-well plates using a Multidrop Combi Dispenser (ThermoFisher Scientific, Waltham, MA). The assay plates were incubated overnight at 37 C to allow cell attachment to the well bottom, followed by the transfer of 23 nL compound or DMSO vehicle by a pintool work station (Kalypsys , San Diego, CA). After the assay plates were incubated for 1 hr at 37 C and 5% CO2, fluorescence intensities in the assay plates were measured by an Envision (PerkinElmer, Shelton, CT) plate reader using three labels for measuring blue, green and red fluorescence at […] 460, 535 and 590 nm respectively.
row,Compound,outcome
1,NC(=S)NNC(N)=S,inactive
2,C=CCCCCCCCCC(=O)O,inactive
3,O=C(OCC1CCC2OC2C1)C1CCC2OC2C1 (stereo not given),inactive
4,COC(=O)CCCC(=O)OC,inactive
5,CCOC(=O)c1ccc(N)cc1,inactive
6,CC(C)(C#N)c1cc(Cn2cncn2)cc(C(C)(C)C#N)c1,inactive
7,CC1(C)NC(=O)NC1=O,inactive
8,O=C1c2ccccc2CCc2ccccc21,inactive
9,CCOC(=O)n1ccn(C)c1=S,inactive
10,CN(C)c1ccc(Cc2ccc(N(C)C)cc2)cc1,inactive
11,COc1ccc(C)cc1N,inactive
12,C=C(C)CNCC,inactive
13,O=C(O)c1ccc(S(=O)(=O)N(Cl)Cl)cc1,inactive
14,CC(C)OP(=O)(CP(=O)(OC(C)C)OC(C)C)OC(C)C,inactive
15,c1ccc2c(c1)Cc1ccccc1-2,inactive
16,Clc1ccccn1,inactive
17,C=Cc1ccc(C)cc1,inactive
18,COCCOC(=O)c1ccccc1C(=O)OCCOC,inactive
19,O=C(O)c1cc2ccccc2cc1O,inactive
20,N[C@H](Cc1c[nH]c2ccccc12)C(=O)O,inactive

row,Compound,outcome
1,COCCCN,inactive
2,CC(C)(C)c1cc(Cc2cc(C(C)(C)C)c(O)c(C(C)(C)C)c2)cc(C(C)(C)C)c1O,inactive
3,CCO[Si](CCC#N)(OCC)OCC,inactive
4,CCNc1ccccc1,inactive
5,CC(=O)OC1CC(C)OC(C)O1 (stereo not given),inactive
6,CC(C)CC(=O)CC(C)CC(C)C (stereo not given),inactive
7,CC(CCO)CC(C)(C)C (stereo not given),inactive
8,CNC(=S)N(C)C,inactive
9,O=[N+]([O-])c1ccc2nc[nH]c2c1,inactive
10,CC(C)=CCl,inactive
11,CC(=O)Oc1ccc(C)cc1,inactive
12,COc1ccc(N)c(C)c1,inactive
13,Cc1ccc2ncccc2c1,inactive
14,C=CC(=O)OCCC(=O)O,inactive
15,CC(C)(Oc1ccc(CCNC(=O)c2ccc(Cl)cc2)cc1)C(=O)O,inactive
16,CC(=O)OCc1ccco1,inactive
17,CC(=O)OCc1ccccc1,inactive
18,NCCNCCN,inactive
19,CC(=O)c1ccc(O)cc1,inactive
20,CCO[Si](CCCN)(OCC)OCC,inactive

# Reference: PubChem BioAssay (Tox21)
